18 molecules from PubChem BioAssay AID1259421 (Broad Institute, 2018) can be followed below.

SMILES strings stand for the structures. Where “and” joins values, the source holds several entries; their conditions need not be identical. Equal values may be shown once. The campaign covered roughly 6,400 compounds. About 610 (9.5%) were called active. Cut-off read from the data, not from the text of the source: active = activity change below about -70%; inconclusive = no clear call, values can overlap the other calls; inactive = above that. The sample as a whole holds a higher share of actives than the screen did. More than one record can exist for a structure, and the calls need not agree.

The nature of the assay: Toxoplasma gondii ME49Luc growth in HeLa cells, luciferase, no IFN-y, primary screen (AID 1259421). The following applies: T. gondii ME49Luc in HeLa, 72 h, stronger effect = lower value, concentration not given here.
For the molecule `C=C1C(=C/C=C2\CCC[C@]3(C)[C@@H]([C@H](C)/C=C/[C@@H](O)C4CC4)CC[C@@H]23)C[C@@H](O)C[C@@H]1O`, the activity change, negative = inhibition was 12.8% (inactive).
As for `CNc1cc(OC)c(C(=O)NC2CCN(Cc3ccccc3)C2C)cc1Cl` (stereo not drawn), the activity change, negative = inhibition was 3.06% (inactive).
In the case of `CC1CC2C3CC(F)C4=CC(=O)C=CC4(C)C3(F)C(O)CC2(C)C1(CC(=O)CO)C(=O)SCF` (stereo not drawn), the activity change, negative = inhibition is -4.39% (inactive).
As for `CC(C)c1ccc(C(=O)NCCOc2ccc(C(=O)O)cc2)cc1`, the activity change, negative = inhibition was 52.4% (inactive).
On to `C#C[C@]1(O)CC[C@H]2[C@@H]3CCC4=CC(=O)CC[C@@H]4C3CC[C@@]21CC` (stereo partly drawn), for which the activity change, negative = inhibition is -83.6% (active).
For the molecule `CC(C)N1c2ccccc2C(c2ccc(F)cc2)C1/C=C/C(O)CC(O)CC(=O)O` (stereo not drawn), the activity change, negative = inhibition is -15.2% (inactive).
Take `O=C(Nc1ncc(SCCN2CCCC2)s1)[C@]1(c2ccc(S(=O)(=O)C3CC3)cc2)C[C@H]1C1CCCCC1`: the activity change, negative = inhibition was -76.3% (active) and -62.6% (inactive).
On to `CCN(Cc1cccc(S(=O)(=O)O)c1)c1cccc(C(=C2C=CC(=[N+](CC)Cc3cccc(S(=O)(=O)O)c3)C=C2)c2ccc(O)cc2S(=O)(=O)O)c1`, for which the activity change, negative = inhibition was -44.9% (inactive).
The value for `COP(=O)(OC)OC(c1ccc(Cl)cc1)P(=O)(OC)OC` (stereo not drawn) was 5.14% (inactive) and 12.1% (inactive); that for `Nc1ncnc2c1c(-c1cccc(OCc3ccccc3)c1)cn2C1CC(CN2CCC2)C1` (stereo not drawn) was -81.2% (active); that for `Cc1cccc(/C=C/c2ccccc2)n1` was 35.7% (inactive).
Consider `CCCCNCC1COc2ccccc2O1` (stereo not drawn), for which the activity change, negative = inhibition is 0.699% (inactive).
The value for `CCOC(=O)Nc1c[n+](N2CCOCC2)no1` was 8.47% (inactive).
The value for `CN1C[C@H](C(=O)N[C@]2(C)O[C@@]3(O)[C@@H]4CCCN4C(=O)[C@H](Cc4ccccc4)N3C2=O)C[C@@H]2c3cccc4[nH]cc(c34)C[C@H]21` was 5.44% (inactive) and 2.08% (inactive).
For the molecule `CO[C@@]12[C@@H]3NC3CN1C1=C(C(=O)C(N)=C(C)C1=O)[C@@H]2COC(N)=O` (stereo partly drawn), the activity change, negative = inhibition was -81.9% (active) and -22.7% (inactive).
As to `CC(CCC(=O)O)[C@H]1CCC2C3C(=O)C[C@@H]4CC(=O)CC[C@]4(C)C3CC(=O)[C@@]21C` (stereo partly drawn), the activity change, negative = inhibition is 4.28% (inactive) and -3.38% (inactive).
Take `O=C(/C=C/c1ccccc1)c1ccc(O)cc1O`: the activity change, negative = inhibition is 65.1% (inactive).
Regarding `N[C@H](Cc1cc(I)c(Oc2ccc(O)c(I)c2)c(I)c1)C(=O)O`, the activity change, negative = inhibition is 2.18% (inactive) and -1.07% (inactive).
